# Measurements reported in PMC4336329 (PLoS ONE, 2015).
# The whole screen tested about 310,000 compounds, of which about 14,000 (4.5%) showed an effect of 50% or more. Effects have a minus sign here. What follows is part of a selection rich in strong results, with near analogues and random picks from the rest.
# Target: human ether-à-go-go-related gene (hERG) potassium channel (human, UniProt Q12809)
# Assay: primary screen, population patch clamp on CHO cells stably expressing hERG; higher = less effect of the substance
# 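Also: peak tail current of the secondary pulse compared with the same well before compound.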
# Sequence of human ether-à-go-go-related gene (hERG) potassium channel (Q12809 whole entry, looked up): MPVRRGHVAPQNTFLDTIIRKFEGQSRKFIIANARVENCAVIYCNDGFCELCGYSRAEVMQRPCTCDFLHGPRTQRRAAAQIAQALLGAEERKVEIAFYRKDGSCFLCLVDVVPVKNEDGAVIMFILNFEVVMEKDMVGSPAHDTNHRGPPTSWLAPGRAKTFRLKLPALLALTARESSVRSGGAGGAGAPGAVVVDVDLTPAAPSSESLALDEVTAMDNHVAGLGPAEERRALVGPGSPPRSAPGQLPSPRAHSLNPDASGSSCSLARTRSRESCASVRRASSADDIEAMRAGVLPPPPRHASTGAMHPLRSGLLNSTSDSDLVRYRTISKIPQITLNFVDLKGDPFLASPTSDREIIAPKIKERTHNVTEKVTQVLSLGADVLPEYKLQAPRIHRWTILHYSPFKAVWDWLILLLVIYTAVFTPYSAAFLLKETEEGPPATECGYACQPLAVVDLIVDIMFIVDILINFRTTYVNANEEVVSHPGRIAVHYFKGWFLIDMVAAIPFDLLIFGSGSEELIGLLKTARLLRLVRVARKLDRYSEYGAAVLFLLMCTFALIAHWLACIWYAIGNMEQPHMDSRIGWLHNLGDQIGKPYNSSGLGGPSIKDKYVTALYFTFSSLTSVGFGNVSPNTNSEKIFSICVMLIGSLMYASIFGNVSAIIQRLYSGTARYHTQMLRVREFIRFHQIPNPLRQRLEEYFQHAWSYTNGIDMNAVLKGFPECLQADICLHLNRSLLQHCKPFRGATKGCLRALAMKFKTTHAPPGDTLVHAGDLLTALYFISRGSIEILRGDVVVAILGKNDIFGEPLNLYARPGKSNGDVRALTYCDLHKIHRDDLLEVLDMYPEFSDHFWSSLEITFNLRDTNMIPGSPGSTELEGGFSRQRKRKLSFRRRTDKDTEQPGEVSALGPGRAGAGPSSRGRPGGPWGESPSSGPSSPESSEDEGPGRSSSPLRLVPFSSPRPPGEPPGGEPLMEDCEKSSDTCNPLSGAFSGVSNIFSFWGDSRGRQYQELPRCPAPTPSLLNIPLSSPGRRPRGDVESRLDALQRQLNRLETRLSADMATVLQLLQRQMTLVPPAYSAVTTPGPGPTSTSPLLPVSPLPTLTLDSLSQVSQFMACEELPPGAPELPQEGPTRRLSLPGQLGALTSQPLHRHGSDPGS
row,SMILES,"hERG current change (%, negative = inhibition) at 10uM [%]"
1,O=C(CNC(=S)N(CCCN1CCOCC1)Cc1cccs1)N1CCOCC1,-9.74
2,Cn1c(N)c(C(=O)CCl)c(=O)n(Cc2ccccc2)c1=O,2.2
3,CCOc1ccccc1N1CCN(Cc2cccc(OC)c2OC)CC1,-17
4,CC1=NN(C(=O)c2ccc(Cn3cc(Br)c([N+](=O)[O-])n3)o2)C(O)(C(F)(F)F)C1 (centres unmarked),-16.6
5,Cc1nnc(NC(=O)CSc2nnc(CNC(=O)C34CC5CC(CC(C5)C3)C4)n2C2CCCCC2)s1,2.98
6,CCN1/C(=C/C(C)=O)Sc2ccc(OC)cc21,-12.7
7,O=C(CNC(=O)c1cccs1)NCC(=O)OCc1ccc(Cl)cc1,-17.5
8,O=C(NCCc1ccc(C(F)(F)F)cc1)C1CCC(=O)N(CCCc2ccccc2)C1 (centres unmarked),-50.2
9,Cn1nc(C(=O)N2CCCCC2)c2c1-c1ccccc1S(=O)(=O)C2,14.7
10,Cc1cccc(-c2nc(CN3CCCC(C(=O)NC4CCCCCC4)C3)c(C)o2)c1 (centres unmarked),-69.8
11,O=C(NC1CCCCC1)c1ccc(S(=O)(=O)c2ccccc2Cl)c([N+](=O)[O-])c1,1.94
12,CC(C)(C)OC(=O)N1CCC(NC(=O)c2[nH]cnc2C(=O)Nc2ccccc2)CC1,-15
13,Cc1ccccc1N(C(=O)c1csnn1)C(C(=O)NC1CCCCC1)c1ccncc1 (centres unmarked),10.7
14,CCOc1ccc(COC(=O)C2CC(=O)N(CCc3ccccc3)C2)cc1OC (centres unmarked),-21.6
15,Cc1cc(N2CCOCC2)nc2ccc(Cl)cc12,9.25
16,Cc1ccc(S(=O)(=O)N2CCCCC2C(=O)N2CCN(C)CC2)cc1 (centres unmarked),18.1
17,CCOc1ccc2nc(CN3CCN(Cc4ccsc4)C(CCO)C3)ccc2c1 (centres unmarked),-47
18,O=C(CCCCCn1c(=S)[nH]c2ccc(N3CCOCC3)cc2c1=O)NC1CCN(Cc2ccccc2)CC1,-9.35
19,CCC1(c2ccccc2)NC(=O)N(CC(=O)Nc2ccc(Cl)c(S(=O)(=O)N3CCCCC3)c2)C1=O (centres unmarked),12.4
20,CC(=O)N1CCN(S(=O)(=O)c2ccc3c(c2)OCCO3)CC1,10.5
21,O=C(/C=C/c1ccccc1)N/C(=C/c1ccccc1)C(=O)N1CCCCC1,-58.7
22,CC(=O)Nc1ccc(NC(=O)C23CC4CC(C2)CC(n2cnc(Br)n2)(C4)C3)cc1,-63.4
23,Cc1cc(C=C2C(=O)N(C)C(=O)N(C)C2=O)c(C)n1-c1ccccc1,17.5

row,SMILES,"hERG current change (%, negative = inhibition) at 10uM [%]"
1,O=C(CCNS(=O)(=O)c1cccs1)NC1CCN(Cc2ccccc2)CC1,9.19
2,Cc1cc(OC(C)C(=O)NCc2ccncc2)c2c(C)cc(=O)oc2c1 (centres unmarked),-49.2
3,COc1ccc(NS(=O)(=O)c2cccc(C(=O)NCc3ccccc3CN3CCCC3)c2)cc1,-64.4
4,Cc1ccc(S(=O)(=O)N2CCC3(CC2)CC(=O)c2ccccc2O3)cc1,-25.7
5,Cc1ccc(C(=O)C[n+]2cc(-c3ccc(C)cc3)n3c2CCCCC3)cc1.[Br-],-53.1
6,CCOc1ccc(C(NC(=O)CC)c2c(O)ccc3ccccc23)cc1 (centres unmarked),-7.96
7,CCOC(=O)c1ccc(-n2ccnc2)c(NC(=O)c2ccc(C(C)(C)C)cc2)c1,-41
8,COc1ccc(C(=O)N/C(=C\c2ccc3c(c2)OCO3)C(=O)N2CCOCC2)cc1,19.6
9,COc1cc2cc(CCCOC(=O)c3cccc(Br)c3)oc(=O)c2cc1OC,-2.2
10,COc1ccc(CC(=O)N/N=C/c2ccc(-c3cccc(C(=O)O)c3)o2)cc1OC,3.33
11,COc1cc(NC(=S)N2CCN(S(=O)(=O)c3ccc(C)cc3)CC2)cc(OC)c1,-4.7
12,Br.CCn1c2c(c(=N)c3c1CCC3)CCCC2,-2.41
13,Cc1noc(C)c1C(=O)NCCc1ccccc1,0.324
14,COc1ccc(C(=O)O)cc1S(=O)(=O)Nc1cccc(C)c1,-18.9
15,Cc1ccc2c(c1)/C(=C/c1ccc(F)cc1)C(=O)N2,10.5
16,CCOc1ccc(C(=O)NNC(=O)CCNC(=O)c2ccco2)cc1OC,12.9
17,Cc1ccnc(NC(=O)C2CCN(S(=O)(=O)c3ccc4c(c3)CC(C)N4C(=O)C3CCC3)CC2)c1 (centres unmarked),-0.431
18,COCCN1CN(S(=O)(=O)c2ccc(Cl)cc2)c2nc3ccccc3nc21,-75.9
19,O=C(CSc1nnc(-c2ccco2)n1Cc1ccccc1)NCc1ccccc1,-51.8
20,Cc1ccc(C(=O)N/C(=C/C=C/c2ccccc2)C(=O)NCc2ccco2)cc1,-28.9
21,C/C=C/c1ccc(OCCNCc2ccccc2)c(OC)c1.O=C(O)C(=O)O,-39.8
22,O=C(COc1ccc(Br)cc1)N1CCN(Cc2ccc3c(c2)OCO3)CC1,-53.9
23,CCOc1ccccc1N1CC(C(=O)N(Cc2nnc(-c3ccccc3Cl)o2)C2CC2)CC1=O (centres unmarked),-16.8

row,SMILES,"hERG current change (%, negative = inhibition) at 10uM [%]"
1,Cc1ccccc1Nc1nc(N)nc(COC(=O)CCNS(=O)(=O)c2ccccc2)n1,-9.32
2,CC(=O)Nc1cccc(-c2nnc(SCC(=O)n3c4c(c5ccccc53)CCCC4)n2C)c1,2.33
3,O=C(N/N=C/c1ccc(O)cc1)NC12CC3CC(CC(C3)C1)C2,-55.7
4,Cc1cc(C)cc(OCC(=O)Nc2ccncc2)c1,-18.9
5,O=C(Nc1ccccc1N1CCCC1)c1cccnc1Cl,4.72
6,O=C(OCC(=O)N(Cc1ccccc1)Cc1ccccc1)c1ccccc1O,5.67
7,CNC(=O)c1cc(S(=O)(=O)N(C)C)ccc1Cl,5.59
8,CCn1c(SCc2cccc(C)c2)nnc1-c1ccc(C)cc1,-63.7
9,c1ccc2c(-c3nnc4n3CCCCC4)cc(-c3ccncc3)nc2c1,-48.7
10,COc1ccc(NC(=O)CN2CCC(C)CC2)cc1,-4.51
11,COc1cc2c(c(OC)c1OC)-c1c(cc3c(c1OC)OCO3)[C@@H](OC(C)=O)[C@H](C)[C@H](C)C2,-66.8
12,CCOc1ccc(/C=N/NC(=O)c2ccc(Cn3cc(Br)cn3)o2)cc1,-56.4
13,CCOC(=O)CNC(=O)CN1CCC(c2nc3ccccc3[nH]2)CC1,13.7
14,COc1ccc(CCNC(=O)C2=CC=CN3CCS(=O)(=O)N=C23)cc1,-7.92
15,CCN1CCN(c2ccc([N+](=O)[O-])cc2S(=O)(=O)N2CCOCC2)CC1,-43.9
16,CCOc1cnn(-c2cc(Oc3ccc(C)cc3)ncn2)c(=O)c1Cl,-12.4
17,OC(CNCC1(N2CCCCC2)CCCCC1)COc1ccc(Cl)cc1Cl (centres unmarked),-73.7
18,CCOC(=O)C1C(=O)C=C(c2ccc(C)cc2)CC1c1ccco1 (centres unmarked),5.34
19,C1=C[C@@H]2CCN(Cc3ccccc3)Cc3cccc(c32)C1,-50.6
20,Cc1cc(C)nc(NC(=O)Cc2ccc(Cl)cc2)c1,-5.94
21,CN=C1S/C(=C\c2cn(CC(=O)OC)c3ccccc23)C(=O)N1C,7.11
22,COC(=O)c1ccc(NC(=O)CCc2nnc3ccc(N4CCC5(CC4)OCCO5)nn23)cc1,10.1
23,CCCCCc1ccc(OCCCC[n+]2ccc(C)cc2)c(CCCCC)c1.[Cl-],-77

row,SMILES,"hERG current change (%, negative = inhibition) at 10uM [%]"
1,CCN(Cc1ccncc1)C(=O)c1ccco1,-73.5
2,N#Cc1c(N)n(-c2ccc(O)cc2)c2nc3ccccc3nc12,8.96
3,CCCCCOC(=O)Cc1c(O)c2ccccc2[nH]c1=O,12.8
4,COc1ccccc1N1CCN(C(CNS(=O)(=O)c2ccccc2)c2cccnc2)CC1 (centres unmarked),-7.98
5,CCN(Cc1ccncc1)Cc1ccc(Br)cc1.O=C(O)C(=O)O,-5.38
6,COc1cccc(NC(=O)Cn2c(=O)n(C)c(=O)c3sc4c(c32)COC(C)(C)C4)c1,6.82
7,COc1ccc(CCC(=O)N(c2nnc(-c3cccnc3)s2)C(C)C)cc1.Cl,-49.6
8,Cn1c(SCC(=O)NC2CC2)nnc1-c1cccc(NC(=O)c2ccccc2F)c1,-3.11
9,COc1ccccc1NC(=O)Cn1cnc2sc(C(=O)Nc3cc(OC)c(OC)c(OC)c3)c(C)c2c1=O,27.8
10,Cc1ccc(C(=O)N/C(=C\c2ccc(F)cc2)C(=O)NCc2ccncc2)cc1,-75.9
11,Cc1cc(C)n(C(=O)CNC(=O)C(c2ccccc2)c2ccccc2)n1,-3
12,CCOC(=O)C(C)Oc1cccc2c(=O)n(CC(=O)NCc3ccc(F)cc3)ccc12 (centres unmarked),-4.43
13,Nc1ncnc2c1ncn2C1OC(CO)C(O)C1O (centres unmarked),35.7
14,COc1ccc(C(=O)NNC(=O)CN2CCC(n3nnc4cc(C(F)(F)F)ccc43)CC2)cc1,-10.4
15,COc1ccc(OCC(=O)Nc2c(C(=O)N(CCN(C)C)Cc3ccco3)oc3ccccc23)cc1,-77
16,O=C(COc1ccc2ccc(=O)oc2c1)NC1CCCCC1,1.43
17,O=C(c1cc2c(s1)CCC2)N1C(=O)c2ccccc2S1(=O)=O,12.9
18,O=C(Nc1nnc(SCc2ccccc2Cl)s1)c1cccc([N+](=O)[O-])c1,-3.26
19,COc1cc(CC(NC(C)=O)C(=O)NC2CCN(S(=O)(=O)c3ccc(NC(C)=O)cc3)CC2)cc(OC)c1 (centres unmarked),21.7
20,COc1cc(NC(=O)NCC2CCN(Cc3ccccc3F)CC2)cc(OC)c1,-14.9
